Here are results for 40 sequences from the supplement of paper PMC6555819.

The test system of the assay is VDR:RXRa (NR concentration 270 nM, RXRa partner concentration 90 nM). In words: PBM binding z-score (relative to random genomic background probes); higher = stronger binding; sequences stand for … in GC…GCGATTGACAGCGTAGAATGAAGG
Here is the method:
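Protein-binding microarray (Agilent 4x180K custom design, double-stranded 60-nt probes: 5' GC cap, 34-nt variable region, 24-nt constant primer region; full probe sequence given). Purified or IVT nuclear receptor:RXRα heterodimers (3:1 NR:RXRα, mostly 270:90 nM) or homodimers were incubated for 1 h in PBS with 2% milk and no ligand, then detected with Alexa488 antibodies. Fluorescence from o1-orientation probes (~5 replicates averaged) was converted to z-scores against 500 random hg19 background probes. Variable regions are seed direct-repeat (DR0–DR5) sites, all their single-nucleotide variants and half-site ablations.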
As for TCACATAGGTAAAGGTGAAAGTCGAACGATATGA, the PBM binding z-score turned out to be 1.32. CCTACTGGGCAAAGGTCATTGATCAGTCAAAGCA came in with a PBM binding z-score of 4.36. CCCAGCAGGCCAATCTGGGTCACTCAAGGCTTGA showed a PBM binding z-score of 0.284. Under CGGACTAGGTCATTGACAGGACAGTGAATAGTAA stands 2. For the sequence CTCGAAAGGTCGTACTCAGGTGAGTATACCAAAC, the PBM binding z-score is 3.52. Next, CCTCGGAGGAGAGAAGGTCAGAGCTGTCCGCTTT: 0.722. Consider ACAGACAGGTGATGAAGGTAACTCAGGCTATCAT, for which the PBM binding z-score stood at 0.0426. ATATGTCGGTTACATCCGGGTCATTCAGGCTATG yielded a PBM binding z-score of 3.53. Regarding TCTTTTAGATCAGCAGGTTAAGAAAGCTGGCCAA, the PBM binding z-score was determined as 0.691.

Regarding CTACCAAGGTAAACAAGGTCGTTGATTACTATTC, the PBM binding z-score was 4.73. TGTCAAAGTTGAAAGGTAACGTAAGTATCCACAC yielded a PBM binding z-score of 0.996. In turn, ACAAGCAGGCCAAGTTTGGGTCACTCAAACAAAG came in with a PBM binding z-score of 0.676. Sequence AATACAGGGTCACTAGGCCAGAGTCGGTACGAAT yielded a PBM binding z-score of 4.03. In the case of CCAGACAGGTGAAAGGTAACACAGTCTGGTACGC, the PBM binding z-score amounted to 0.959. On to TCTATTGGTTGAAGGGCAACCGACGAGTCCGTTT, for which the PBM binding z-score came to 0.889. Next, TATACAGGTTCAAAGGCCAGAGTACGAATGTCGA: 3.76; CGTCAAAGTTCAACTTAGGTAACGTAAAGCACGC: 4.56; TCTCGGAGGACACGAAAGGCCAGAGCTCGACATC: -0.308.

Consider TCATATAGGTAATACTGGTGAAAGTCGGCATCTA, for which the PBM binding z-score was 0.963.

Sequence GGAACGAGAGCAAGTTGATAGCAGAGTTTGATGG registered a PBM binding z-score of -0.392.

GCGACTAGGGCATCAGCAGGTTACCATAACTTAA registered a PBM binding z-score of -0.295. ACTAGCAGGCCAAGTTTGGGTCATTCAAACAAAG showed a PBM binding z-score of 1.07. CCTACTGGGCCAAAAAGGTCATTGACGCCGATAA displayed a PBM binding z-score of 4.36. The sequence TCGATTAGGTTAGTCGGGGCATTCAGCCAACATA had a PBM binding z-score of 2.14.

CGTCCAAGGTCTATGCTAGGTCAGTGAAAGCATT: the PBM binding z-score was determined as 0.278. With TGTCAAAGTTAAAAGGTAACGTAAGTATCCACAC, the PBM binding z-score was 0.375. As to TCTATTAGTTGAAGGGCAACCGCCGAGTCCGTTT, the PBM binding z-score is 0.974.

ATCTCTATGTAAGACTCAGTTCAGTGAAGAACGC came in with a PBM binding z-score of 0.971. As for CCGACTGGGGCAGGAAGGTTACCATACCATCCGG, the PBM binding z-score turned out to be 0.235. In the case of ACTAGTTGGTCAGCTGAGGACACACACAATTCGG, the PBM binding z-score is 0.506. In turn, CCTGCTATGTCAATGGTCAGCTAAAGCAGCTCGC displayed a PBM binding z-score of -0.397.

In turn, CCTTACTGGTCACGAGGTTATAGCACGACGAGCG displayed a PBM binding z-score of 1.86. Regarding CGGCCTAGGTCAGGGCCAGTATAGGAGGAACGTT, the PBM binding z-score was determined as 0.12. CGTCCAAGGTCAGCGAGGTCAGTGAATGCCGAGT displayed a PBM binding z-score of 7.6. Regarding ATCTCTAGTTAAAAGTTCAGTGAATCCCGAGGAT, the PBM binding z-score was determined as 1.29.

CAAACTAGGTCACAGAGGTCAAGGTCCGTGCGTA yielded a PBM binding z-score of 7.73. Sequence TCTGCTAGTTCAGTTGGTCAGCTAACGAGCTGCC yielded a PBM binding z-score of -0.158.

Consider CCTACTGGGCCATTCAGAGGTCATTGCTCATATG, for which the PBM binding z-score stood at 3.84. In turn, ACATGTAGGTTATCGGGTCATTCAGTTTGCGCAT had a PBM binding z-score of 5.39.

Regarding TAGCCTAGGTAAGATCGGGCCAGTATACGCTATA, the PBM binding z-score is -0.645.
